Measurements: PubChem BioAssay AID639 (Emory University Molecular Libraries Screening Center, 2007)
The whole screen tested about 86,000 compounds, of which about 1,200 (1.4%) were called active. Rule as the data show it: active = activity above about 200%; inactive = the rest. The list comes from a sample in which actives are over-represented; it also holds similar structures and randomly drawn compounds.

Target: Estrogen receptor (Homo sapiens) (UniProt P03372)
Test: enhancers of ERα–SRC-1 coactivator binding, primary screen, biochemical, TR-FRET, ERα LBD, low estradiol (AID 639);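 also: binding measured in presence of low estradiol as agonist stimulus; 0% = peptide alone without receptor and 100% = receptor with peptide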
Conditions: TR-FRET ERalpha-LBD/SRC-Cy5 coactivator binding, 2 h; at 25.6 µM; hits give high values; 100 = basal binding, no effect

Sequence of Estrogen receptor (Homo sapiens) (P03372 whole entry, looked up, the tested form may be a part): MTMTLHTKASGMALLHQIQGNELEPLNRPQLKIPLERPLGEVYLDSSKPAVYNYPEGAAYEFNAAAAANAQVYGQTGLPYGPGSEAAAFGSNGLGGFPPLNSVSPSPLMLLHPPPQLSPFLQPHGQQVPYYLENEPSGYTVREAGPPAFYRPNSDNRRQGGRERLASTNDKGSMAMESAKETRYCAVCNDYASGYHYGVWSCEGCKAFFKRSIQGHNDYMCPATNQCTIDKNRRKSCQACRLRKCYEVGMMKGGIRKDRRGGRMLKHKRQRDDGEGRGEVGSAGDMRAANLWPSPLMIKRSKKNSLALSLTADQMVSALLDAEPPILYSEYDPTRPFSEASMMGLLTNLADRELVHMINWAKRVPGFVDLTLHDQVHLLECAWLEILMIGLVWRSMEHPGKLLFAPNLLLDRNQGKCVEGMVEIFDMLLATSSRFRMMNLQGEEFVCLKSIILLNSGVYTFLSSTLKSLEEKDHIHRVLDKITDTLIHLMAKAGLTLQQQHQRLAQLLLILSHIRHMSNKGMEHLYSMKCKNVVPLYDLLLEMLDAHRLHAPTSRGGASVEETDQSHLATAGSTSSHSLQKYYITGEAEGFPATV

Coactivator binding (% of control), active:
CC(C)c1nc2oc3c(N4CCN(C)CC4)ncnc3c2c2c1CCC2 373% [fluorescence artefact?]
O=S(=O)(NCCc1ccccc1)c1ccccc1 245% [fluorescence artefact?]
CCC(C(=O)NC1CCCC1)N(C(=O)c1snc(C(N)=O)c1N)c1ccc2c(c1)OCCO2 (configuration not stated) 244% [fluorescence artefact?]
COc1ccc(C(=O)Nc2nc(-c3ccc(S(=O)(=O)N4CCOCC4)cc3)cs2)cc1 492% [fluorescence artefact?]
CCn1c(SCC(=O)Nc2cccc(F)c2)nnc1-c1cc2cc(Br)ccc2o1 476%
COc1ccc(C(=O)Cn2nnc(-c3ccc(N4CCOCC4)cc3)n2)cc1OC 240%
CC(=O)Nc1ccc(NC(=O)c2sc3nc4c(c(-c5ccc(C)cc5)c3c2N)CCC4)cc1 1100% [fluorescence artefact?]
c1ccc(C(c2ccccc2)N2CCN(Cc3nnnn3C3CCCCC3)CC2)cc1 209% [fluorescence artefact?]
CCN1C(=O)/C(=C\N2CCN(c3ccccc3)CC2)SC1=S 289%
CCCCCN1CC(O)=C(c2nc(-c3ccc(Cl)cc3)cs2)C1=N 293% [fluorescence artefact?]
CCOc1ccc2cc(C#N)c(SCC(=O)OC)nc2c1 260% [fluorescence artefact?]
Cc1cc(NC(=O)CSc2nc(C(C)C)nc3sc4c(c23)CCC(C)C4)no1 (configuration not stated) 269% [fluorescence artefact?]
Cc1ccc(OCC(=O)Nc2ccc(-c3nc4ncccc4o3)cc2)cc1 315% [fluorescence artefact?]
CCOc1cc(C2C(C(=O)OC)=CN(C3CCCC3)C=C2C(=O)OC)cc(Br)c1O 210% [fluorescence artefact?]
COc1ccccc1NC(=O)CSc1nc2sc(C)c(C)c2c(=O)n1Cc1ccco1 225%
Cn1c(C(=O)NCCc2ccsc2)cc2c(=O)n(C)c3ccccc3c21 278%
CCOc1cccc(NC(=O)Cn2nc(-c3ccc4c(c3)OCCO4)ccc2=O)c1 214%

Coactivator binding (% of control), inactive:
Cn1c(SCC(=O)N2CCCc3ccccc32)nc2ccccc2c1=O 84.1%
CCOc1cccc(NC(=O)CC#N)c1 101%
CCS(=O)(=O)N1CCC(C(=O)N2CCN(c3ccccc3)CC2)CC1 103%
N#CCSc1nc2ccccc2c(=O)n1-c1ccccc1 100%
O=C(NCc1ccco1)c1cc(-c2cccnc2)nc2ccc(Cl)cc12 128%
Cc1cc(C)n(-c2nc(O)cc(=O)[nH]2)n1 103%
COc1ccc(C2(CNC(=O)C(c3ccccc3)c3ccccc3)CCOCC2)cc1OC 103%
COc1ccc(CC(=O)Nc2ccc(-c3nnc(-c4ccccc4)o3)cc2)cc1 184%
COc1ccc(N2CCN(C(=O)CSc3nc4cc(OC)c(OC)cc4cc3C#N)CC2)cc1 101%
CCOc1ccc(-n2c(N)c(C(=O)NCC3CCCO3)sc2=S)cc1 (configuration not stated) 99.2%
COCCn1c(=S)[nH]c2cc(C(=O)NCCc3ccc(OC)c(OC)c3)ccc2c1=O 179%
C/C(=N\NC(=O)c1ccc(C)cc1)C1C(=O)c2ccccc2C1=O 71.8%
CCOC(=O)Cc1csc(NC(=O)CSc2nnc(-c3cccnc3)n2Cc2ccco2)n1 114%
COc1ccc(OC(C)C(=O)Nc2cccnc2)cc1 (configuration not stated) 102%
COc1ccc(CCn2c(=N)c(C(=O)NCc3ccco3)cc3c(=O)n4cccc(C)c4nc32)cc1 92.3%
COCCNC(=O)Cn1cc(C(=O)c2cccs2)c2ccccc21 102%
CCCCCN1CC(O)=C(c2ccccc2)C1=N 30.5%
CC(=NCc1ccco1)c1c(C(F)(F)F)[nH]n(-c2nc3ccccc3s2)c1=O 109%
COCCNC(=O)COc1ccccc1C 118%
N#C/C(=C1\CCCN1)c1nc(-c2ccccc2)cs1 116%
CCc1nnc(NC(=O)CSc2nc3ccccc3c(=O)n2CCCOC)s1 102%
Cn1c(C(=O)NCCCN2CCN(c3cccc(Cl)c3)CC2)cc2c(=O)n(C)c3ccccc3c21 132%
O=C(CN1CCCCC1)N1c2ccccc2Sc2ccc(C(F)(F)F)cc21 113%
CCOc1ccc(N=C2NC(=O)S/C2=C\c2ccc(O)cc2)cc1 179%
Cc1nc(N2CCOCC2)nc2c1CCCC2 111%
CCOC(=O)c1ccc2c(c1)nc(C)n2CC 89.8%
CCOc1ccc(CNC(=O)C2CCC(=O)N2C2CCCC2)cc1OC (configuration not stated) 131%
O=C(c1cc2c(s1)CCC2)N1CCN(c2ccccc2)CC1 19.5%
O=C(NCCc1ccc(Cl)cc1)C1CC(=O)N(C2CCCCC2)C1 (configuration not stated) 133%
Cc1cc(C)n(-c2nc(SCC(=O)N3CCCC3)c3c4c(sc3n2)CCCC4)n1 93.8%
CC(=O)c1cccc(NC(=O)C2CCCN2S(=O)(=O)c2cccc3nsnc23)c1 (configuration not stated) 87.3%
CCOC(=O)c1cc2cc(-c3c(C(=O)OCC)oc4cc(O)cc(O)c4c3=O)ccc2o1 72.5%
COc1ccc(C(C)=O)cc1CN1C(=O)NC2(CCCCC2C)C1=O (configuration not stated) 128%
O=C(CO/N=C/c1ccccc1O)NNC(=O)c1ccccc1Cl 102%
COc1cc(Cl)c(C)cc1NC(=O)CSc1nnc(-c2cccnc2)n1Cc1ccco1 90.9%
O=C(CSc1nc2cccnc2n1Cc1ccccc1)N1CCc2ccccc21 156%
CC(C)C(OC(=O)c1cccs1)C(=O)NC1CCCCC1 (configuration not stated) 115%
O=C(Cn1nnc(-c2ccc(CN3CCOCC3)cc2)n1)NC1CCCCC1 123%
CCOc1ccc(NC(=O)CN(C)CC(=O)Nc2cccc(Cl)c2C)cc1OCC 105%
CC(C)C(c1nnnn1CCc1ccccc1)N1CCN(C(=O)c2ccco2)CC1 (configuration not stated) 118%
COCCn1c(SCc2nc3cc(OC)c(OC)cc3c(=O)[nH]2)nnc1-c1ccncc1 112%
COc1ccc(CCNC(=O)CN(c2ccccc2)S(C)(=O)=O)cc1OC 76.4%
CCN(CC(=O)Nc1ccccc1OC)C(=O)Cn1cnc2ccccc2c1=O 97.9%
CCCn1c(SCC(=O)Nc2cccc(C(=O)OCC)c2)nnc1-c1ccoc1C 97.2%
NC(=O)c1sc2nc3c(c(-c4ccccc4)c2c1N)CCC3 80.3%
CCn1c(SCC(=O)NCC2CCCO2)nc2cc(S(=O)(=O)N3CCCCC3)ccc21 (configuration not stated) 88.2%
CCSc1nnc(NC(=O)c2ccc(C)cc2)s1 95.5%
COC(=O)c1cc(OC)ccc1-c1ccc(OC)cc1 117%
Cc1c(-c2ccccc2)nc(N)c(C#N)c1-c1cccs1 155%
CCCCC(C(=O)OCC(=O)c1ccc(OC)cc1)N1C(=O)c2ccccc2C1=O (configuration not stated) 97.8%
CCC(=O)Nc1nc2ccccc2n1Cc1ccccc1C 117%
O=C(Cn1cnc2ccccc2c1=O)NCC1COc2ccccc2O1 (configuration not stated) 104%
N#CC(=C1CCCC1)c1nc(-c2ccc(Cl)cc2)cs1 103%
CCOCCCNC(=O)C(NC(=O)c1ccc(=O)[nH]c1)c1ccc(C)cc1 (configuration not stated) 107%
COc1ccc(C(=O)N2CC3(C)CC2CC(C)(C)C3)cc1OC (configuration not stated) 118%
CC(C)(C)n1nnnc1C(c1ccc(Cl)cc1)N1CCSCC1 (configuration not stated) 105%
CC1CCN(C(=O)c2cc3nc(C4CC4)cc(C(F)(F)F)n3n2)CC1 93.5%
CCOC(=O)c1cnc(SCC(=O)Nc2cccc(OC)c2)nc1N 113%
CCOC(=O)c1cnc(-n2nc(C)cc2C)nc1-n1nc(C)cc1C 116%
O=c1[nH][nH]c(C(F)(F)F)c1C=NCc1ccccc1Cl 109%
CCOCc1nnc(NC(=O)CSc2ccc(C)cc2)s1 102%
CCCCc1nc(NCCN)c(C#N)c2c1CSC(C)(C)C2 85.4%
Cc1cc(=O)oc2cc(OCC3CC(c4ccccc4Cl)=NO3)ccc12 (configuration not stated) 117%
Cc1cc(C)nc(N2CCN(c3ncnc4c3oc3ccccc34)CC2)n1 144%
CN(C)c1ccnc2sc3c(=O)n(-c4ccc(Cl)cc4)cnc3c12 162%
COc1ccc(C2CC(c3cccs3)=Nc3ccccc3S2)cc1OC (configuration not stated) 94.7%
Cc1ccc(S(=O)(=O)Oc2ccc(/C=N/NC(=O)c3c(Cl)cnn3C)cc2)cc1 106%
Cc1nc(NC(=O)CN(C)S(=O)(=O)c2ccc(Cl)cc2)sc1C 105%
CC1CCc2c(sc3nc4n(c(=O)c23)CCS4)C1 (configuration not stated) 96.2%
COC(=O)c1ccc(NC(=O)C23CC4CC(C2)CC(n2cnc(Cl)n2)(C4)C3)cc1 101%
CCOC(=O)CN(Cc1ccc(OC)c(OC)c1)S(=O)(=O)c1ccc(OC)cc1 114%
Cc1cccc(N(C(=O)c2ccc(CN3CCOCC3)o2)C(C(=O)NC2CCCCC2)c2ccc(F)cc2)c1 (configuration not stated) 114%
O=C(OC1CCCCC1=O)c1cccc(S(=O)(=O)NCc2ccccc2)c1 (configuration not stated) 96.6%
Nn1c(Cc2cccc3ccccc23)nnc1SCC(=O)N1CC(=O)Nc2ccccc21 63.7%
COc1ccc(CN(C(=O)CSc2nnc(-c3ccc(OC)c(OC)c3)o2)c2ccc(F)cc2)cc1 95.1%
